Assay results: the supplement of paper PMC10849652
Of roughly 7,900 targets only a part is listed; those with a hit were picked by preference. About 0.6% of all pairs of compound and target were hits.

Experiments:
Test in all cases: log2 fold change, soluble protein after heating vs DMSO (PISA); higher = thermal stabilisation; K562 cells, 10 uM, 30 min; active = over 0.2 and 3.5 SD of the protein, either way, in both replicates (recomputed)
[1] = compound: NC(=O)Nc1cc(-c2cccc(F)c2)sc1C(=O)N[C@H]1CCCNC1
Outline: (§1)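 K562 cells at 2×10^6 cells/mL were treated with 10 μM compound for 30 min. Aliquots were heated for 3 min across 48°C-58°C, pooled, and extracted in PBS with 0.5% NP-40 at 4°C; soluble protein was the supernatant after 21,000xg for 90 min. Soluble protein was quantified by TMTpro 16plex LC-MS/MS with channel sums equalised, and reported as log2 fold change in thermal stability against DMSO controls, with values from duplicates.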

[2] = compound: NC(=O)c1cnc(N[C@@H]2CCCC[C@@H]2N)nc1Nc1cccc(-n2nccn2)c1
Outline: as §1

[3] = compound: NC1(c2ccc(-c3nc4ccn5c(=O)[nH]nc5c4cc3-c3ccccc3)cc2)CCC1
Outline: as §1

[4] = compound: NCC(=O)Nc1ccc(-n2nc(C(F)(F)F)cc2-c2ccc3c(ccc4ccccc43)c2)cc1
Outline: as §1

entinostat = compound: Nc1ccccc1NC(=O)c1ccc(CNC(=O)OCc2cccnc2)cc1 [entinostat]
Outline: as §1

citarinostat = compound: O=C(CCCCCCNC(=O)c1cnc(N(c2ccccc2)c2ccccc2Cl)nc1)NO [citarinostat]
Outline: as §1

silmitasertib = compound: O=C(O)c1ccc2c(c1)nc(Nc1cccc(Cl)c1)c1ccncc12 [silmitasertib]
Outline: as §1

[5] = compound: O=C1NC(=O)C(c2cnc3ccccn23)=C1c1cn2c3c(cc(F)cc13)CN(C(=O)N1CCCCC1)CC2
Outline: as §1

[6] = compound: c1cc(OCCN2CCCCC2)cc(-c2n[nH]c3ccc(-c4nnc[nH]4)cc23)c1
Outline: as §1

entospletinib = compound: c1cn2cc(-c3ccc4cn[nH]c4c3)nc(Nc3ccc(N4CCOCC4)cc3)c2n1 [entospletinib]
Outline: as §1

vorinostat = compound: O=C(CCCCCCC(=O)Nc1ccccc1)NO [vorinostat]
Outline: as §1

Measured: log2 fold change

IMMP1L (UniProt Q96LU5)
inactive: [1] -0.062 | [2] -0.055 | [3] -0.103 | [4] -0.037 | entinostat 0.005 | citarinostat 0.044 | silmitasertib -0.132 | [5] -0.088 | [6] 0.017 | entospletinib -0.172

MED12 isoform 2 (UniProt Q93074)
inactive: [1] 0.022 | [2] -0.455 | [3] -0.191 | entinostat 0.066 | vorinostat 0.22 | citarinostat 0.181 | silmitasertib 0.016 | [5] -0.005 | [6] -0.311 | entospletinib 0.177

KPNA6 (UniProt O60684)
inactive: [1] 0.01 | [2] -0.007 | [3] -0.06 | [4] -0.002 | entinostat 0.051 | vorinostat 0.061 | citarinostat 0.047 | silmitasertib 0.219 | [5] 0.067 | [6] -0.159 | entospletinib -0.021

ITM2B (UniProt Q9Y287)
inactive: [1] -0.036 | [2] 0.091 | [3] -0.144 | [4] 0.021 | entinostat -0.083 | citarinostat -0.006 | [5] 0.109 | [6] -0.178 | entospletinib -0.011
active: silmitasertib 0.38

MAP3K4 isoform 2 (UniProt Q9Y6R4)
inactive: [1] 0.036 | [2] -0.025 | [3] -0.104 | [4] -0.025 | entinostat -0.027 | vorinostat -0.019 | citarinostat 0.006 | silmitasertib 0 | [5] -0.029 | [6] -0.075 | entospletinib 0.02

MED25 isoform 3 (UniProt Q71SY5)
inactive: [1] -0.016 | [2] -0.021 | [4] 0.064 | entinostat 0.065 | vorinostat -0.349 | citarinostat 0.052 | silmitasertib 0.174 | [6] -0.148 | entospletinib -0.01
active: [3] -0.591

MASTL (UniProt Q96GX5)
inactive: [1] 0.123 | [2] -0.018 | [3] 0.144 | [4] -0.004 | entinostat 0.053 | citarinostat -0.018 | silmitasertib 0.123 | [5] 0.039 | [6] 0.002 | entospletinib -0.014

ITGA2B (UniProt P08514)
inactive: [1] 0.085 | [2] -0.222 | [4] -0.009 | entinostat -0.009 | [5] 0.02
active: vorinostat -0.495

MED8 isoform 2 (UniProt Q96G25)
inactive: [1] 0.048 | [2] 0.2 | [3] 0.038 | [4] 0.303 | entinostat -0.107 | citarinostat 0.035 | silmitasertib 0.079 | [5] -0.043 | [6] -0.092 | entospletinib 0.034

MFAP3 (UniProt P55082)
inactive: [1] 0.043 | [2] -0.04 | [4] -0.09 | entinostat -0.052 | [5] -0.243

LUZP1 (UniProt Q86V48)
inactive: [1] 0.055 | [2] 0.089 | [3] 0.087 | [4] 0.058 | entinostat -0.081 | vorinostat -0.119 | silmitasertib 0.114 | [5] 0.084

MED7 (UniProt O43513)
inactive: [1] 0.034 | [2] 0.122 | [4] -0.041 | entinostat -0.16 | [5] -0.085

MAPKAPK2 (UniProt P49137)
inactive: [1] 0.12 | [2] 0.035 | [3] -0.14 | [4] 0.034 | entinostat 0.018 | vorinostat 0.04 | citarinostat 0.058 | silmitasertib 0.06 | [5] -0.128 | [6] -0.006 | entospletinib -0.061

MAGED1 isoform 2 (UniProt Q9Y5V3)
inactive: [1] 0.098 | [2] -0.029 | [4] -0.258 | entinostat 0 | [5] 0.262

MAP3K20 isoform 2 (UniProt Q9NYL2)
inactive: [1] 0.09 | [2] -0.041 | [3] 0.099 | entinostat 0.056 | silmitasertib 0.009 | [5] -0.008

LAPTM4B (UniProt Q86VI4)
inactive: [1] -0.109 | [3] 0.116 | entinostat -0.126 | vorinostat -0.064 | citarinostat 0.092 | silmitasertib 0.025 | [6] -0.178 | entospletinib 0.049

MAP2K5 (UniProt Q13163)
inactive: [2] -0.025

MCM10 (UniProt Q7L590)
inactive: [3] 0.002 | [4] -0.085 | entinostat 0.224 | vorinostat 0.021 | citarinostat 0.143 | silmitasertib -0.129 | [5] 0.134 | [6] 0.107 | entospletinib -0.04
active: [1] 0.522

LOX (UniProt P28300)
inactive: [3] -0.086 | silmitasertib 0.187

LRRCC1 (UniProt Q9C099)
inactive: [2] -0.041

KMT5A (UniProt Q9NQR1)
inactive: [1] 0.069 | entinostat -0.258 | vorinostat 0.096

MBLAC1 (UniProt A4D2B0)
inactive: [2] -0.031 | [3] -0.179 | [4] 0.242 | vorinostat -0.021 | citarinostat 0.01 | silmitasertib -0.082 | [6] -0.067 | entospletinib 0.083

MFSD8 (UniProt Q8NHS3)
inactive: [2] 0.02 | [3] -0.115 | [4] -0.076 | vorinostat -0.008 | citarinostat -0.003 | silmitasertib 0.069 | [5] -0.007 | [6] -0.129 | entospletinib 0.053

LRFN1 (UniProt Q9P244)
Chain of UniProt Q9P244 (Q9P244 whole entry, looked up): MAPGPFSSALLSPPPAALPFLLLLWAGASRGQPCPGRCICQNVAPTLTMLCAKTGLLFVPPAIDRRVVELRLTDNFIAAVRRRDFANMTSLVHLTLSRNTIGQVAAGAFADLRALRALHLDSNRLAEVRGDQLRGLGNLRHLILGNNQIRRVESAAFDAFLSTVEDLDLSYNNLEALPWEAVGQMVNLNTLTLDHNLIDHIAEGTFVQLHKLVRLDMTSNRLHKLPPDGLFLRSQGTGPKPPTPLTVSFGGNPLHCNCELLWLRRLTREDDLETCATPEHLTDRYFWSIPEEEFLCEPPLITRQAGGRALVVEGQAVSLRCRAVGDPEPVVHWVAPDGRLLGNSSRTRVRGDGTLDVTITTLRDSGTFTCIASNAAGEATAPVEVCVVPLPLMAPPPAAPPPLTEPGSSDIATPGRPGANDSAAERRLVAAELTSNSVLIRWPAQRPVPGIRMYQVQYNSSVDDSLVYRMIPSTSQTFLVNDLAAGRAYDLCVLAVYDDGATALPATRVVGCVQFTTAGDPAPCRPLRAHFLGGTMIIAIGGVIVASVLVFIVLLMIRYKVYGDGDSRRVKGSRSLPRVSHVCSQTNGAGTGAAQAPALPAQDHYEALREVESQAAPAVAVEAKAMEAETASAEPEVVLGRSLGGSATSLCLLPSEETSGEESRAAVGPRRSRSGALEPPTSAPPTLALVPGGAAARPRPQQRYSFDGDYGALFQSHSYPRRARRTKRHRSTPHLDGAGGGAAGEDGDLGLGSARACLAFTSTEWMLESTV
inactive: [1] -0.14 | [4] -0.166 | entinostat 0.133 | citarinostat -0.06 | [5] 0.036 | [6] 0.716 | entospletinib -0.031

MGRN1 isoform 2 (UniProt O60291)
inactive: [2] 0.11 | vorinostat -0.024

MAPRE3 isoform 2 (UniProt Q9UPY8)
inactive: [2] -0.033

KXD1 (UniProt Q9BQD3)
inactive: [2] -0.091 | [3] -0.237 | [4] -0.021 | vorinostat -0.046 | citarinostat 0.042 | silmitasertib -0.113 | [5] 0.131 | [6] -0.055 | entospletinib 0.016

MAPK11 (UniProt Q15759)
inactive: vorinostat 0.033

LRRFIP1 isoform 4 (UniProt Q32MZ4)
Chain of UniProt Q32MZ4 (Q32MZ4 whole entry, looked up): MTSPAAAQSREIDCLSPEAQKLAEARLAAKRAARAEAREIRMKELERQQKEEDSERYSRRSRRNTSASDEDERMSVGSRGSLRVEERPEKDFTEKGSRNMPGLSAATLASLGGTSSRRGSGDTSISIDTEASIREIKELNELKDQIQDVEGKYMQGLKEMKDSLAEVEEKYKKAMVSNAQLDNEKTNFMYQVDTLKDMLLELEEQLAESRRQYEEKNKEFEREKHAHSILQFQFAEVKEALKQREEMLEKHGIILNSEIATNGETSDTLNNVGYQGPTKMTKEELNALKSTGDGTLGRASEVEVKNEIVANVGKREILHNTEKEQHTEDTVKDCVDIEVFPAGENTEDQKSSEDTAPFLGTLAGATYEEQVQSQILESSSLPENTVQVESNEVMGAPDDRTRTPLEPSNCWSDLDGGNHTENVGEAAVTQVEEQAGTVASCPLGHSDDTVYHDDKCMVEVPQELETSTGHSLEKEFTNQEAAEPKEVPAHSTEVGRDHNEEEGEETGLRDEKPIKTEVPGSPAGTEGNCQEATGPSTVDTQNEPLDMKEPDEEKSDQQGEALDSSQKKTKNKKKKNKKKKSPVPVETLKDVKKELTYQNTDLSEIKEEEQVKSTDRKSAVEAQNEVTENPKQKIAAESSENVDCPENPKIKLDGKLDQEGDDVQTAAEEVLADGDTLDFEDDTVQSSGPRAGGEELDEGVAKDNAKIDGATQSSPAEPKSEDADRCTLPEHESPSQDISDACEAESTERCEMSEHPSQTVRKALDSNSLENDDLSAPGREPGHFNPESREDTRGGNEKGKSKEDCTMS
inactive: [2] 0.04 | vorinostat -0.062 | [5] -0.019

IPP (UniProt Q9Y573)
inactive: [2] 0.047

MCOLN3 (UniProt Q8TDD5)
inactive: [3] -0.254 | vorinostat 0 | citarinostat 0.095 | silmitasertib 0.083 | [6] 0.159 | entospletinib -0.194

LAMP2 isoform 2 (UniProt P13473)
Chain of UniProt P13473 (P13473 whole entry, looked up): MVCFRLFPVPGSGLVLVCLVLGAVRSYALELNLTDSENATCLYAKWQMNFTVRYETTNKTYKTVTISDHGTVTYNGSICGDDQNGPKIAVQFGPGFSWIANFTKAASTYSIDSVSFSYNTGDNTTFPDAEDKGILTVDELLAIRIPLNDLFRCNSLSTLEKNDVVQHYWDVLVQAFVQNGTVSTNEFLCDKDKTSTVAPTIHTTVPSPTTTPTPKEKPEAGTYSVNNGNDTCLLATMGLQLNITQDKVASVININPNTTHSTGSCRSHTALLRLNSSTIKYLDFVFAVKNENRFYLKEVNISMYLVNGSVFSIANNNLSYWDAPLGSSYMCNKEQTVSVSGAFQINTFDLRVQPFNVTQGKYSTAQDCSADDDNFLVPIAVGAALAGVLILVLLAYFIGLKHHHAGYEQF
inactive: [2] -0.1 | [3] -0.321 | [4] -0.132 | vorinostat -0.113 | citarinostat 0.061 | silmitasertib 0.003 | [5] 0.027 | [6] -0.275 | entospletinib 0.033

MED29 (UniProt Q9NX70)
inactive: [2] 0.05 | [3] 0.029 | silmitasertib 0.133

IGFBP6 (UniProt P24592)
inactive: [2] -0.079 | [4] -0.13

LSR isoform 3 (UniProt Q86X29)
inactive: [1] -0.531 | [3] -0.327 | entinostat -0.134 | silmitasertib 0.062

MAML1 (UniProt Q92585)
Chain of UniProt Q92585 (Q92585 whole entry, looked up): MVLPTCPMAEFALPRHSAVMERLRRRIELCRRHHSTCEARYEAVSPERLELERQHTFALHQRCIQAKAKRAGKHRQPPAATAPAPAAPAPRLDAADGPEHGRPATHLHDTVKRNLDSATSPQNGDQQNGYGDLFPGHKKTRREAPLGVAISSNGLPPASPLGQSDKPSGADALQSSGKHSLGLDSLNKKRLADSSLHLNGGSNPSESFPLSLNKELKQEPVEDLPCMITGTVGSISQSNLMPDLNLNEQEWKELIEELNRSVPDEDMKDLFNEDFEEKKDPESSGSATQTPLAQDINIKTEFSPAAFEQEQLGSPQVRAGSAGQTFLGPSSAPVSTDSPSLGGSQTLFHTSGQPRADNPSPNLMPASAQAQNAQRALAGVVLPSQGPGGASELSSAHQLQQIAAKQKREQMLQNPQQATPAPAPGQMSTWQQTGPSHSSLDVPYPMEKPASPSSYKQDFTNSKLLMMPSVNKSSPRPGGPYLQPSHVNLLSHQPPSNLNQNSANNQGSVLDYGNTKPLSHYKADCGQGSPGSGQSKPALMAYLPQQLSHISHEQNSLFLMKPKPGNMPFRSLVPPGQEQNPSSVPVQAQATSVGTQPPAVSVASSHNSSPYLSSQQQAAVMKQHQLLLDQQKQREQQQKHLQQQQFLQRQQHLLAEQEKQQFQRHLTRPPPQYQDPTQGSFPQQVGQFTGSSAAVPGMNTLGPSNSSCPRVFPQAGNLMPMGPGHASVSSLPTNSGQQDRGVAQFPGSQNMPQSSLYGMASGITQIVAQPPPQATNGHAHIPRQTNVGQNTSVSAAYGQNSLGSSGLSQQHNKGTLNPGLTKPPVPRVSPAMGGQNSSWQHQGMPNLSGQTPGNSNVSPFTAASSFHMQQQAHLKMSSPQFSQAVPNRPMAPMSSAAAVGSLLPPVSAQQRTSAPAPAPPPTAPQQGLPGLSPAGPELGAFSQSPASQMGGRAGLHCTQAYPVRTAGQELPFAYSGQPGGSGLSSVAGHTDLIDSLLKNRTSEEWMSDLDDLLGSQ
inactive: [1] 0.08 | [4] 0.088 | entinostat -0.104 | [5] 0.025

ING5 (UniProt Q8WYH8)
inactive: [3] -0.042 | citarinostat 0.115 | silmitasertib -0.013 | [6] -0.008 | entospletinib -0.058

IKZF1 (UniProt R9R4D9)
inactive: vorinostat -0.181

MAPK7 (UniProt Q13164)
inactive: [2] -0.25 | vorinostat -0.069 | [5] 0

LEPROT (UniProt O15243)
inactive: [2] -0.161 | [3] -0.088 | vorinostat -0.142 | citarinostat 0.125 | silmitasertib 0.005 | [5] 0.261 | [6] -0.072 | entospletinib 0.029

ILF3 (UniProt Q12906)
inactive: [1] 0.013 | [3] 0.331 | entinostat 0.058 | citarinostat -0.134 | silmitasertib 0.181 | [5] 0.174 | [6] -0.218 | entospletinib -0.086

KIZ (UniProt Q2M2Z5)
Chain of UniProt Q2M2Z5 (Q2M2Z5 whole entry, looked up): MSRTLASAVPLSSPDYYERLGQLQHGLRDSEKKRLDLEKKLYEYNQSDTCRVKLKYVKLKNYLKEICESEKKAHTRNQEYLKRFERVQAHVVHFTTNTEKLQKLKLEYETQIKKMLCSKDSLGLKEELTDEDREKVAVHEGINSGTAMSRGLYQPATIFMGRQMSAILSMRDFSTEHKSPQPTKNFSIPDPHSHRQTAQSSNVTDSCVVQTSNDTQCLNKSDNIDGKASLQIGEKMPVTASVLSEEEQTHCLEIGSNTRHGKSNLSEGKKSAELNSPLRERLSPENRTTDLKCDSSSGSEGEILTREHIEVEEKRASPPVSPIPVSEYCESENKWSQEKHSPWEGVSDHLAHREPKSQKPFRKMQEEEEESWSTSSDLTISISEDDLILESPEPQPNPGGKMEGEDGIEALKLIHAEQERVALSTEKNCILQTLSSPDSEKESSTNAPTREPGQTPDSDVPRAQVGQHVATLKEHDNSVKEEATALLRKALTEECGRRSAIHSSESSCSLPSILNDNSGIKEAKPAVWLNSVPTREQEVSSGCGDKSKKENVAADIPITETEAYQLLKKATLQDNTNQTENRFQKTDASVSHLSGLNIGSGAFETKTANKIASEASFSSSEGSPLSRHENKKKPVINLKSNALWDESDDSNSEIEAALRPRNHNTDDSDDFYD
inactive: [2] -0.067 | vorinostat 0.137 | citarinostat -0.094 | [6] 0.045 | entospletinib -0.105

KIF1B isoform 3 (UniProt O60333)
inactive: [3] -0.073 | [4] -0.389 | citarinostat 0.043 | silmitasertib -0.057 | [6] -0.55 | entospletinib 0.041

MFSD12 isoform 3 (UniProt Q6NUT3)
inactive: [1] 0.073 | [2] -0.159 | entinostat -0.067 | vorinostat 0.11 | citarinostat 0.1 | [6] -0.162 | entospletinib -0.089

ITPRID2 (UniProt P28290)
inactive: [4] -0.059 | citarinostat -0.029 | [5] -0.208 | [6] 0.211 | entospletinib -0.017

IKZF1 isoform 2 (UniProt Q13422)
Chain of UniProt Q13422 (Q13422 whole entry, looked up): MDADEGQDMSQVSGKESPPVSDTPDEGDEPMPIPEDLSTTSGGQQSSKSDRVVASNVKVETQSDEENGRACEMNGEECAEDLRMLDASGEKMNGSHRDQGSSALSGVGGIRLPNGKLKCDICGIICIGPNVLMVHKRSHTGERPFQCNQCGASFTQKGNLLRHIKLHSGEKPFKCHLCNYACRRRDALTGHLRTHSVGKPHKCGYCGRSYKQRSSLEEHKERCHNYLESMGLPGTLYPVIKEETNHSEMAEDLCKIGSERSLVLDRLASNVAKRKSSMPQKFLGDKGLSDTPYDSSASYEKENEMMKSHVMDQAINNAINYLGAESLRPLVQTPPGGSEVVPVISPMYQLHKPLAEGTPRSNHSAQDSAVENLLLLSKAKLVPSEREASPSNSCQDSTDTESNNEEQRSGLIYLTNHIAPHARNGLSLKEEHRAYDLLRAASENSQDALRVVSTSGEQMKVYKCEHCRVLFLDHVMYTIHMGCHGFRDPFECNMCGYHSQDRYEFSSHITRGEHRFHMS
inactive: [1] 0.06 | [3] -0.109 | [4] 0.036 | entinostat -0.006 | silmitasertib 0.063

MARCHF3 (UniProt Q86UD3)
inactive: [1] 0.169 | entinostat -0.038 | citarinostat -0.133 | [5] -0.014 | [6] -0.26 | entospletinib 0.058

LIN52 (UniProt Q52LA3)
inactive: [3] 0.294 | silmitasertib -0.045

JAK3 (UniProt P52333)
inactive: [1] 0 | [3] -0.045 | [4] -0.102 | entinostat -0.019 | vorinostat -0.048 | silmitasertib -0.003 | [5] 0.002

LSR (UniProt M0QZL9)
inactive: [1] -0.508 | [4] -0.095 | entinostat -0.406 | [5] -0.074

MAGEA8 (UniProt P43361)
inactive: [2] -0.135 | [4] 0.034 | vorinostat -0.063 | citarinostat 0.012 | [6] -0.008 | entospletinib 0.125

MAP4K4 isoform 6 (UniProt O95819)
inactive: [1] 0.332 | [3] 0.009 | [4] 0.228 | entinostat 0.237 | citarinostat 0.114 | silmitasertib -0.202 | [6] 0.143 | entospletinib -0.103

MAP4K2 (UniProt Q12851)
Chain of UniProt Q12851 (Q12851 whole entry, looked up): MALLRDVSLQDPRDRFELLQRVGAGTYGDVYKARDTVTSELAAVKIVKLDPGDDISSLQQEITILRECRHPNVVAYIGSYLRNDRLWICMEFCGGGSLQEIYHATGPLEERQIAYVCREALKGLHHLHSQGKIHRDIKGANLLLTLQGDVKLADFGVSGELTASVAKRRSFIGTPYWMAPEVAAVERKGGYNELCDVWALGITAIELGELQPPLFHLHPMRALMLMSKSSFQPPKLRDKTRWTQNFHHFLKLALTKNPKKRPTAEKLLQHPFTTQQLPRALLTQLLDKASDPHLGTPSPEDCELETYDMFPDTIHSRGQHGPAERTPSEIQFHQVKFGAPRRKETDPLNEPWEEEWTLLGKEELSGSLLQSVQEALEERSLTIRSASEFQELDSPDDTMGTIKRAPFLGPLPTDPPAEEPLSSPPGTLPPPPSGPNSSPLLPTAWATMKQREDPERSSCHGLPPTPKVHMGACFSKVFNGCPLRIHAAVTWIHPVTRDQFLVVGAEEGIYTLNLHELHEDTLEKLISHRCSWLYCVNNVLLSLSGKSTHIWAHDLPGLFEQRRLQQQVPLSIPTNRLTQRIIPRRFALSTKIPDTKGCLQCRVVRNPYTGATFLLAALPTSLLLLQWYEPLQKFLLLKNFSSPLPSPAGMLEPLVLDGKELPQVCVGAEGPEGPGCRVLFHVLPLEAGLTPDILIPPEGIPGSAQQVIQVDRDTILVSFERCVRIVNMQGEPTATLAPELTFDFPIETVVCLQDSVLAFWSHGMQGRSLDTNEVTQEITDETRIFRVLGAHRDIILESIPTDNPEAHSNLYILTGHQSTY
active: [1] 0.827
inactive: entinostat 0.145 | citarinostat 0.116 | [6] -0.22 | entospletinib 0.128

KCNK5 (UniProt O95279)
inactive: [1] -0.066 | [3] 0.16 | entinostat 0.031 | vorinostat -0.102 | citarinostat 0.198 | silmitasertib 0.093 | [5] 0.004 | [6] 0.005 | entospletinib 0.171
